Measured values from the supplement of paper PMC8699584.
Where a name gives a salt, the structure may show the parent alone. ± gives the standard deviation of the averaged measurements.

Legend:
[1] = system: Molm13; experiment: cell viability relative to DMSO control (bortezomib = 0%); higher = less growth inhibition; conditions: 10 nM; 72 h
Procedure, shortened: (§1)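 Acute myeloid leukemia cells, 1000 per well in 50 µL, were incubated for 72 h on 384-well plates with 679 approved and investigational compounds, each at a single 10 nM dose. Viability was read by CellTiter-Glo luminescence. Values were expressed as percentages through per-plate linear regression against DMSO-treated (100%) and positive-control-treated (0%) cells.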

[2] = system: Mv4-11; experiment: as above; conditions: 10 nM; 72 h
Procedure, shortened: as §1

NC(=O)c1ccc(N(C(N)=O)c2c(F)cccc2F)nc1-c1ccc(F)cc1F
cell viability [1]: 93.7 ± 5.1% | cell viability [2]: 98.7 ± 8.1%

COc1ccc(CNC(=O)Nc2ncc([N+](=O)[O-])s2)cc1
cell viability [1]: 107 ± 7.3% | cell viability [2]: 114 ± 15%

CN1C/C=C/CCOc2cccc(c2)-c2ccnc(n2)Nc2cccc(c2)C1
cell viability [1]: 86.77 ± 0.29% | cell viability [2]: 102 ± 22%

O=C1NC(=O)/C(=C/c2cccc(C(F)(F)F)c2)S1
cell viability [1]: 112 ± 15% | cell viability [2]: 119 ± 17%

O=C1NC(=O)[C@@H](c2cn3c4c(cccc24)CCC3)[C@@H]1c1c[nH]c2ccccc12 [Tivantinib (ARQ 197)]
cell viability [1]: 105 ± 3.9% | cell viability [2]: 115 ± 11%

COc1cc(Nc2ncc(F)c(Nc3ccc4c(n3)NC(=O)C(C)(C)O4)n2)cc(OC)c1OC [R406 free base]
cell viability [1]: 101.7 ± 0.97% | cell viability [2]: 105 ± 1.6%

Clc1cnccn1 [2-Chloropyrazine]
cell viability [1]: 113 ± 6.1% | cell viability [2]: 94.5 ± 27%

COc1ccc(C(=C2C(=O)Nc3ccccc32)c2ccc(OC)cc2)cc1
cell viability [1]: 95.1 ± 2.4% | cell viability [2]: 103 ± 5%

O=C(O)c1cc(O)c2c(c1)[C@@H]([C@H]1c3cc(C(=O)O)cc(O)c3C(=O)c3c(O[C@@H]4O[C@H](CO)[C@@H](O)[C@H](O)[C@H]4O)cccc31)c1cccc(O[C@@H]3O[C@H](CO)[C@@H](O)[C@H](O)[C@H]3O)c1C2=O [Sennoside B]
cell viability [1]: 101 ± 12% | cell viability [2]: 91.4 ± 16%

CN(C)CCCn1cc(C2=C(c3c[nH]c4ccccc34)C(=O)NC2=O)c2ccccc21 [Bisindolylmaleimide I]
cell viability [1]: 94.6 ± 15% | cell viability [2]: 67.1 ± 44%

CC1(C)CC(=O)C2=C(C1)NC(=S)NC2c1cccc(O)c1 (configuration not stated) [Dimethylenastron]
cell viability [1]: 91 ± 2.6% | cell viability [2]: 109 ± 4.5%

CCc1cc2c(cc1N1CCC(N3CCOCC3)CC1)C(C)(C)c1[nH]c3cc(C#N)ccc3c1C2=O [Alectinib]
cell viability [1]: 102 ± 7.8% | cell viability [2]: 100 ± 2.9%

Fc1ccc2[nH]ccc2c1-c1nc(N2CCOCC2)c2sc(CN3CCN(CC4CC4)CC3)cc2n1
cell viability [1]: 111 ± 13% | cell viability [2]: 119 ± 7.6%

O=C(Nc1ccc(-c2ccnc(Nc3ccc(N4CCOCC4)cc3)n2)cc1)C1CCCN1 (configuration not stated)
cell viability [1]: 107 ± 16% | cell viability [2]: 95.7 ± 4.2%

Cc1ccc(Nc2nccc(N(C)c3ccc4c(C)n(C)nc4c3)n2)cc1S(N)(=O)=O [Pazopanib]
cell viability [1]: 101 ± 36% | cell viability [2]: 104 ± 4.1%

COc1cc(Nc2ncc(F)c(Nc3ccc4c(n3)N(COP(=O)(O)O)C(=O)C(C)(C)O4)n2)cc(OC)c1OC [Fostamatinib (R788)]
cell viability [1]: 99.7 ± 0.34% | cell viability [2]: 104 ± 1.8%

CCCS(=O)(=O)Nc1ccc(F)c(C(=O)c2c[nH]c3ncc(-c4ccc(Cl)cc4)cc23)c1F [Vemurafenib (PLX4032, RG7204)]
cell viability [1]: 101 ± 7% | cell viability [2]: 105 ± 1.1%

Cc1cc(F)c(Nc2ncnc3cc(OCc4ccccc4)ccc23)cc1O
cell viability [1]: 103 ± 1.4% | cell viability [2]: 118 ± 11%

C=CC(=O)N1CCC[C@@H](n2nc(-c3ccc(Oc4ccccc4)cc3)c3c(N)ncnc32)C1
cell viability [1]: 95.3 ± 9.3% | cell viability [2]: 93.2 ± 4.6%

CN(C)CCN(Cc1ccc(Cl)cc1)c1ccccn1 [Chloropyramine hydrochloride]
cell viability [1]: 105 ± 27% | cell viability [2]: 107 ± 12%

COc1cc2/c(=N/c3ccc(Br)cc3F)nc[nH]c2cc1OCC1CCN(C)CC1 [Vandetanib (ZD6474)]
cell viability [1]: 116 ± 22% | cell viability [2]: 117 ± 41%

CCCCCN(CCCOC)C(=O)C(CCC(=O)O)NC(=O)c1ccc(Cl)c(Cl)c1 (configuration not stated) [Loxiglumide]
cell viability [1]: 85.9 ± 4.4% | cell viability [2]: 108 ± 3.1%

CCOc1cn(-c2ccc(F)cc2C)nc1C(=O)Nc1ccc(Oc2ccnc3cc(OC)c(OC)cc23)c(F)c1
cell viability [1]: 112 ± 20% | cell viability [2]: 109 ± 2.8%

COc1cc(Nc2ncc(F)c(Nc3ccc4c(n3)N(COP(=O)(O)O)C(=O)C(C)(C)O4)n2)cc(OC)c1OC [R788 (Fostamatinib) Disodium]
cell viability [1]: 92 ± 3.9% | cell viability [2]: 96.4 ± 10%

CN1CC(O)C2=C/C(=N/NC(N)=O)C(=O)C=C21 (configuration not stated) [Carbazochrome]
cell viability [1]: 93.7 ± 20% | cell viability [2]: 107 ± 9.7%

COc1ccc(C=C(C#N)c2cccnc2)cc1OC
cell viability [1]: 100 ± 14% | cell viability [2]: 103 ± 0.99%

COC(=O)c1ccc2c(c1)NC(=O)/C2=C(\Nc1ccc(N(C)C(=O)CN2CCN(C)CC2)cc1)c1ccccc1 [Nintedanib (BIBF 1120)]
cell viability [1]: 83.62 ± 0.69% | cell viability [2]: 113 ± 5.7%

Cc1cn(-c2cc(NC(=O)c3ccc(C)c(Nc4nccc(-c5cnccn5)n4)c3)cc(C(F)(F)F)c2)cn1 [Radotinib]
cell viability [1]: 100 ± 2.6% | cell viability [2]: 107 ± 13%

COc1ccc(-n2c(SCC#N)nc3sc4c(c3c2=O)CCCC4)cc1 [Necrostatin-5]
cell viability [1]: 102 ± 3.9% | cell viability [2]: 103 ± 3%

O=C(Nc1cc(C(F)(F)F)ccc1N1CCCCC1)c1ccncc1
cell viability [1]: 99.5 ± 9.8% | cell viability [2]: 129 ± 17%

CN(C)C(=N)NC(=N)N [Metformin hydrochloride]
cell viability [1]: 104 ± 25% | cell viability [2]: 90.48 ± 0.55%
